From PubChem BioAssay (NCI)
About 79,000 compounds went through this panel and 15% of them were active in at least one assay; those are over-represented in the sample as a whole. Active and inactive are the calls of the source. No stated cut-off is given here; in the data, active means growth inhibition above about 70%; inactive means the rest.

Tests used:
[1] = NCI Yeast Anticancer Drug Screen. Data for the rad52 strain (AID 147);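 further: 0% = growth of vehicle-treated control cultures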; settings: S. cerevisiae rad52 mutant growth inhibition, hits give high values
How it was run: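 Measured: yeast growth inhibition. System: strain with a defined DNA damage repair alteration. Reference: vehicle-treated control cultures.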

[2] = NCI Yeast Anticancer Drug Screen. Data for the wt1 strain (AID 149);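 further: 0% = growth of vehicle-treated wt1 cultures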; settings: S. cerevisiae wt1 strain (SPY 50644) growth inhibition, hits give high values
How it was run: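 The wt1 strain was treated with compounds, and growth was compared with vehicle-treated cultures to give inhibition.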

[3] = NCI Yeast Anticancer Drug Screen. Data for the rad50EPP+ strain (AID 151);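 further: 0% = growth of vehicle-treated control cultures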; settings: S. cerevisiae rad50 mutant strain, hits give high values
How it was run: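 One strain with a rad50 alteration (rad50EPP+) was compound-treated, its growth then compared to that of vehicle controls.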

[4] = NCI Yeast Anticancer Drug Screen. Data for the mgt1 strain (AID 153); settings: S. cerevisiae mgt1 mutant growth inhibition, hits give high values
How it was run: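 After exposure of the mgt1 yeast mutant to compound, growth was measured and reported as inhibition compared with vehicle controls.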

[5] = NCI Yeast Anticancer Drug Screen. Data for the rad50 strain (AID 155);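 further: 0% = growth of vehicle-only cultures of the same strain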; settings: S. cerevisiae rad50 strain growth inhibition, hits give high values
How it was run: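 Cells are treated with compound, grown, and their growth is then scored against vehicle-only cultures of the same repair-deficient yeast strain.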

[6] = NCI Yeast Anticancer Drug Screen. Data for the mec2-1 strain (AID 157); settings: S. cerevisiae mec2-1 strain, hits give high values
How it was run: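 Test agents were screened against the mec2-1 yeast strain, with defined DNA repair or cell cycle alteration. Growth was scored as inhibition against vehicle-only controls.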

[7] = NCI Yeast Anticancer Drug Screen. Data for the rad14 strain (AID 159);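 further: 0% = growth of vehicle-treated control cultures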; settings: S. cerevisiae rad14 strain growth inhibition, hits give high values
How it was run: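 Readout: yeast growth inhibition, referenced to vehicle-only cultures. Strain bears a defined alteration in DNA damage repair.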

[8] = NCI Yeast Anticancer Drug Screen. Data for the CLN2oe strain (AID 163);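 further: 0% = growth of vehicle-only control cultures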; settings: S. cerevisiae CLN2oe strain, hits give high values
How it was run: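 Here, growth inhibition in a cell-cycle-altered yeast strain after compound exposure was quantified against vehicle control growth.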

[9] = NCI Yeast Anticancer Drug Screen. Data for the cln2 rad14 strain (AID 165);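 further: 0% = growth equal to vehicle treated cultures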; settings: S. cerevisiae cln2 rad14 strain, hits give high values
How it was run: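 Growth of compound-exposed yeast (cln2 rad14 genotype) measured and expressed as inhibition relative to vehicle.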

[10] = NCI Yeast Anticancer Drug Screen. Data for the bub3 strain (AID 167); settings: S. cerevisiae bub3 mutant strain, hits give high values
How it was run: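 Part of a panel of yeast mutants defective in DNA damage repair or cell cycle regulation. Each strain is grown with compound, and inhibition is calculated relative to solvent-treated cultures.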

[11] = NCI Yeast Anticancer Drug Screen. Data for the wt2 strain (AID 169);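 further: 0% = growth of vehicle-treated yeast cultures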; settings: S. cerevisiae wt2 strain growth inhibition, hits give high values
How it was run: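 Genetically defined yeast strains from a DNA-repair/cell-cycle panel were used. Compound-exposed yeast growth was measured, and the inhibition was calculated relative to vehicle treatment.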

[12] = NCI Yeast Anticancer Drug Screen. Data for the mlh1 strain (AID 171);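 further: 0% = growth of vehicle-treated control cultures of the same strain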; settings: S. cerevisiae mlh1 strain growth inhibition, hits give high values
How it was run: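 Here the genetically defined yeast mutant is grown with each compound, and the extent to which its growth falls below that of vehicle-exposed cells is reported.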

[13] = NCI Yeast Anticancer Drug Screen. Data for the sgs1 strain (AID 173);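 further: 0% = growth of vehicle-only control cultures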; settings: S. cerevisiae sgs1 mutant, hits give high values
How it was run: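 Relative growth inhibition, referenced to vehicle, was determined in a yeast strain with a defined alteration affecting DNA damage repair or cell cycle control after compound exposure.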

[14] = NCI Yeast Anticancer Drug Screen. Data for the mlh1 rad18 strain (AID 175); settings: S. cerevisiae mlh1 rad18 strain growth inhibition, hits give high values
How it was run: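 In this whole-cell yeast screen, a strain with altered DNA damage repair is challenged with compound, and its growth is measured against matched vehicle-treated controls.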

[15] = NCI Yeast Anticancer Drug Screen. Data for the rad18 strain (AID 177); settings: S. cerevisiae rad18 mutant growth inhibition, hits give high values
How it was run: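 Screen uses a yeast strain with a defined lesion in DNA damage repair; compound effect is read as loss of growth compared to untreated vehicle cultures.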

[16] = NCI Yeast Anticancer Drug Screen. Data for the sgs1 mgt1 strain (AID 161);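 further: 0% = growth of cultures given vehicle only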; settings: S. cerevisiae sgs1 mgt1 strain, hits give high values
How it was run: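 Test agents were incubated with a DNA-repair-mutant yeast strain. Growth was then read and compared against vehicle-treated controls.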

[17] = at 5.0 µM (retest, dose inferred, filed as 0.5)
[18] = at 50.0 µM (retest, dose inferred, filed as 5.0)

Measured: growth inhibition

CC(CC(C)(C)[N+](C)(C)C)[N+](C)(C)C (stereo not drawn)
inactive: [1]; at 1.2 µM 13% | [1]; at 3.7 µM 1% | [1]; at 11.0 µM 13% | [1]; at 33.0 µM 15% | [1]; at 100.0 µM 14% | [2]; at 1.2 µM 3% | [2]; at 3.7 µM -2% | [2]; at 11.0 µM -3% | [2]; at 33.0 µM -3% | [2]; at 100.0 µM 0% | [3]; at 1.2 µM -1% | [3]; at 3.7 µM 1% | [3]; at 11.0 µM 1% | [3]; at 33.0 µM 4% | [3]; at 100.0 µM -1% | [4]; at 1.2 µM -1% | [4]; at 3.7 µM 1% | [4]; at 11.0 µM 2% | [4]; at 33.0 µM 1% | [4]; at 100.0 µM 0% | [5]; at 1.2 µM 1% | [5]; at 3.7 µM 1% | [5]; [17] 25% | [5]; at 11.0 µM 2% | [5]; at 33.0 µM 2% | [5]; at 100.0 µM 0% | [6]; at 1.2 µM 5% | [6]; at 3.7 µM -11% | [6]; [17] 19% | [6]; at 11.0 µM -4% | [6]; at 33.0 µM 2% | [6]; at 100.0 µM -4% | [7]; at 1.2 µM 2% | [7]; at 3.7 µM 3% | [7]; at 11.0 µM 3% | [7]; at 33.0 µM 3% | [7]; at 100.0 µM 1% | [8]; at 1.2 µM -11% | [8]; at 3.7 µM -1% | [8]; at 11.0 µM 1% | [8]; at 33.0 µM -6% | [8]; at 100.0 µM -7% | [9]; [17] 35% | [10]; at 1.2 µM -2% | [10]; at 3.7 µM -8% | [10]; [17] 67% | [10]; at 11.0 µM 0% | [10]; at 33.0 µM -1% | [10]; at 100.0 µM -1% | [11]; at 1.2 µM -1% | [11]; at 3.7 µM -1% | [11]; at 11.0 µM 0% | [11]; at 33.0 µM -1% | [11]; at 100.0 µM -1% | [12]; at 1.2 µM -1% | [12]; at 3.7 µM -1% | [12]; at 11.0 µM -2% | [12]; at 33.0 µM -3% | [12]; at 100.0 µM 0% | [13]; at 1.2 µM 2% | [13]; at 3.7 µM 3% | [13]; at 11.0 µM 1% | [13]; at 33.0 µM 4% | [13]; at 100.0 µM -1% | [14]; [17] 12% | [15]; at 1.2 µM 11% | [15]; at 3.7 µM 8% | [15]; at 11.0 µM 14% | [15]; at 33.0 µM 15% | [15]; at 100.0 µM 20%
active: [5]; [18] 95% | [5]; at 50.0 µM 92.8% | [6]; [18] 97% | [6]; at 50.0 µM 96% | [9]; [18] 95% | [9]; at 50.0 µM 90.8% | [10]; [18] 99% | [10]; at 50.0 µM 95.7% | [14]; [18] 97% | [14]; at 50.0 µM 94.3%

O=Nc1cccnc1N=O
active: [1]; at 11.0 µM 86% | [1]; at 33.0 µM 98% | [1]; at 100.0 µM 98% | [2]; at 33.0 µM 99% | [2]; at 100.0 µM 99% | [3]; at 33.0 µM 97% | [3]; at 100.0 µM 98% | [4]; at 11.0 µM 79% | [4]; at 33.0 µM 99% | [4]; at 100.0 µM 99% | [5]; at 33.0 µM 98% | [5]; [18] 99% | [5]; at 50.0 µM 99.5% | [5]; at 100.0 µM 98% | [6]; at 11.0 µM 90% | [6]; at 33.0 µM 99% | [6]; [18] 99% | [6]; at 50.0 µM 99.4% | [6]; at 100.0 µM 99% | [16]; [17] 81% | [16]; [18] 99% | [16]; at 50.0 µM 99.3% | [8]; at 33.0 µM 99% | [8]; at 100.0 µM 98% | [9]; [18] 99% | [9]; at 50.0 µM 99.3% | [10]; [17] 76% | [10]; at 11.0 µM 86% | [10]; at 33.0 µM 98% | [10]; [18] 99% | [10]; at 50.0 µM 99.5% | [10]; at 100.0 µM 98% | [11]; at 33.0 µM 99% | [11]; at 100.0 µM 99% | [12]; at 11.0 µM 83% | [12]; at 33.0 µM 98% | [12]; at 100.0 µM 99% | [13]; at 11.0 µM 97% | [13]; at 33.0 µM 99% | [13]; at 100.0 µM 99% | [14]; [17] 94% | [14]; [18] 99% | [14]; at 50.0 µM 99.6%
inactive: [1]; at 1.2 µM 10% | [1]; at 3.7 µM 31% | [2]; at 1.2 µM 2% | [2]; at 3.7 µM 10% | [2]; at 11.0 µM 37% | [3]; at 1.2 µM -33% | [3]; at 3.7 µM 14% | [3]; at 11.0 µM 64% | [4]; at 1.2 µM 5% | [4]; at 3.7 µM 25% | [5]; at 1.2 µM 7% | [5]; at 3.7 µM 21% | [5]; [17] 66% | [5]; at 11.0 µM 52% | [6]; at 1.2 µM 7% | [6]; at 3.7 µM 28% | [6]; [17] 27% | [8]; at 1.2 µM 5% | [8]; at 3.7 µM 13% | [8]; at 11.0 µM 34% | [9]; [17] 19% | [10]; at 1.2 µM 9% | [10]; at 3.7 µM 31% | [11]; at 1.2 µM 2% | [11]; at 3.7 µM 16% | [11]; at 11.0 µM 59% | [12]; at 1.2 µM 5% | [12]; at 3.7 µM 21% | [13]; at 1.2 µM 18% | [13]; at 3.7 µM 63%
